Assay outcomes deposited in PubChem by National Center for Advancing Translational Sciences (NCATS).
Pf growth 48h = P. falciparum growth inhibition at 48 hours (one generation); P. falciparum luciferase growth in erythrocytes, 48 h; Potency, µM (series often up to 28.7 µM), inactives show at the top dose activity change, negative = inhibition, actives largely listed as inhibitors; hit rate 5.9% among 310,000; also: potency is read from the fitted curve at half-maximal effect; % is scaled to controls: 0 for no effect and ±100 for the full control effect
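Read-out is firefly luciferase luminescence from an integrated reporter in P. falciparum, so falling signal marks reduced parasite growth. Infected erythrocytes were at 2% hematocrit and 0.1% parasitemia (final) in Albumax-supplemented RPMI 1640.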
Cycloheximide cs = counter-screen for Shiga toxin inhibitors: cycloheximide protein synthesis inhibition | cell reporter, cycloheximide protein synthesis inhibition counterscreen | max response, % | hit rate 12% among 300,000 | AID 2314; in the data active = max response mostly above about 13%, no sharp cut-off; inactive = mostly below about 14%; also: read at 38.3 µM for the half of the compounds with a filed dose; 0% is about no effect
LmPK inhibitor = inhibitors of Leishmania mexicana pyruvate kinase; Q27686; purified LmPK, Kinase-Glo ATP luminescence, 1 h; Potency, µM (series often up to 57.5 µM), inactives show at the top dose activity change, negative = inhibition, usual class: inhibitors; hit rate 0.37% among 290,000; AID 1721; also: potency is read from the fitted curve at half-maximal effect; % is scaled to controls: 0 for no effect and ±100 for the full control effect
Target sequence (Q27686 whole entry, looked up): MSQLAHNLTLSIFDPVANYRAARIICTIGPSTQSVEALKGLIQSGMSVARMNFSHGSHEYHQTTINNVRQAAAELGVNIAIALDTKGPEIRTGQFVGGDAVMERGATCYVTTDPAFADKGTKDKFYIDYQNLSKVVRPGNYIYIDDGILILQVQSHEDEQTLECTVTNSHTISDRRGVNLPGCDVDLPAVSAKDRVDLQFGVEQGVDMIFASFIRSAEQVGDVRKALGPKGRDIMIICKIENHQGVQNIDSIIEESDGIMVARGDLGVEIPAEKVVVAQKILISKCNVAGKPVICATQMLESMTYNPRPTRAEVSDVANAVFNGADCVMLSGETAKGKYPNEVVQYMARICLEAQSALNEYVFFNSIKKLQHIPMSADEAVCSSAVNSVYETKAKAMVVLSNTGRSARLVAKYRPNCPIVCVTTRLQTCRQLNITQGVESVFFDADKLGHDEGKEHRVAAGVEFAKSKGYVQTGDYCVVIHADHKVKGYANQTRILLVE
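0.1 nM LmPK, 0.5 mM PEP, 0.1 mM ADP; 50 mM imidazole pH 7.2, 7 mM MgCl2, 50 mM KCl; 1 h RT. Kinase-Glo luminescence readout, normalized to no-enzyme (full inhibition) and uninhibited wells.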
Shiga inhibitor = inhibitors of Shiga toxin in Vero cells. Vero cells, Shiga toxin protein synthesis inhibition reporter. inhibition, % at 38.7 µM. hit rate 9.2% among 290,000. AID 2315; in the data active = inhibition mostly above about 28%, no sharp cut-off; inactive = mostly below about 43%; also: 0% is about no effect
Pf growth 96h = P. falciparum growth inhibition at 96 hours. P. falciparum luciferase reporter growth, 96 h. Potency, µM (highest dose often 28.7 µM), for the others: top-dose activity change, negative = inhibition, usual class: inhibitors. hit rate 6.9% among 320,000. AID 504834; also: potency is read from the fitted curve at half-maximal effect; % is scaled to controls: 0 for no effect and ±100 for the full control effect
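Compounds incubated with erythrocytes infected by luciferase-expressing P. falciparum (2% hematocrit, 0.05% parasitemia final) for 96 hours, 37 C in 5% CO2. Growth inhibition scored as decreased luciferase luminescence.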
Active calls of the source: *; ? = inconclusive; / = no result given; + = active, no number; [ ] = another dose, or the depositor's remark. This is a sample that favours compounds with a hit; in the whole collection about 22% have one here. Unless noted, calls follow the shape of the dose curve; as a rule, active = well fitted inhibition curve with a large enough effect; inconclusive = small, poorly fitted or top-dose-only effect, or another doubt; inactive = no such curve, though single readings can be large or run the other way.

SMILES	Pf growth 48h	Cycloheximide cs	LmPK inhibitor	Shiga inhibitor	Pf growth 96h
O=C(CCc1nnc(Cc2cccc(C(F)(F)F)c2)o1)NCCc1ccccc1F	60.2%	28.8*	-0.4%	126.2*	13.4%
COc1nnc(-c2ccc(C)c(S(=O)(=O)NCC3CCCO3)c2)c2ccccc12 (stereo not drawn)	?	-4.6	-5.0%	10.7	-5.0%
Cc1cc(/C=C2\C(=O)NC(=O)N(Cc3ccccc3Cl)C2=O)c(C)n1-c1ccc(C(=O)O)cc1	7.0%	-2.8	3.6%	2.7	1.85µM*
O=C(Nc1cccnc1)C1COc2ccccc2O1 (stereo not drawn)	29.5%	8.2	1.7%	-12.3	-24.0%
Cc1noc2ncnc(Oc3cc(Cl)ccc3Cl)c12	?	7.8	2.2%	2.6	13.1µM*
c1ccc(CNCc2ccco2)cc1	7.2%	-2.4	-2.7%	8.9	?
COc1cc(CNCCc2c[nH]c3ccccc23)ccc1OCc1ccc(F)cc1	?	-2.1	0.3%	-2.8	/
COc1ccc(C(=O)NC(=S)Nc2ccc3oc(=O)ccc3c2)cc1[N+](=O)[O-]	?	10.4	-9.2%	-21.5	-9.9%
O=C(COC(=O)COc1ccc(Cl)cc1)NC1CC1	28.3%	/	/	/	20.7%
Cc1ccc(S(=O)(=O)CCC(=O)Nc2ccc(F)cc2)cc1	?	-4.6	2.2%	-2.6	8.5%[5.75 µM]
CCn1ccnc1CNC(=O)c1ccc2oc(C(C)C)nc2c1	22.8%	10.9	-6.7%	-21.4	0.0%
COc1cc(NC(=O)CCNS(=O)(=O)c2ccc3c(c2)CCC(=O)N3)cc(OC)c1	4.9%	-0.7	-1.9%	14.9	5.0%
CCc1cc(C(=O)c2ccc(OC)cc2)c(NC(=O)CN2CCCCC2)s1	3.7µM*	-2.4	12.2%	-9.4	3.7µM*
CN(CC1COc2ccccc2O1)C(=S)NC1CCCCC1 (stereo not drawn)	0.0%	24.8*	6.0%	59.5*	?
CCOc1cc2c(cc1OCC)C(C(=O)O)C(c1cc(OC)c(OC)c(OC)c1)N(C)C2=O (stereo not drawn)	?	-0.5	2.2%	34.0	?
O=C(O)Cc1cc(F)c(S(=O)(=O)N2CCN(S(=O)(=O)c3ccc4c(c3)OCCO4)CC2)cc1F	/	-7.3	/	-4.6	/
COc1ccc(Oc2cccc(Cl)c2CNC(=O)CCCC(=O)O)cc1	106.0%	-1.7	3.5%	-4.6	5.4%
Cc1ccc(NC(=S)Nc2ccc(OC(F)F)c(Cl)c2)cc1Cl	?	11.6	-1.5%	35.8	?
COc1cccc(C2c3[nH]c4ccccc4c3C[C@H]3C(=O)N(C4CCN(Cc5ccccc5)CC4)CC(=O)N23)c1 (stereo partly drawn)	4.65µM*	-2.5	0.5%	-4.9	3.7µM*
CCCCC(=O)OCc1nc(N)nc(Nc2ccccc2C)n1	0.3%	58.0*	1.2%	+	-2.4%
CCCCCn1c(N2CCN(Cc3ccccc3)CC2)nc2c1c(=O)[nH]c(=O)n2C	11.7µM*	-3.1	3.8%	-7.0	?
c1ccc(C2Nc3ccccc3Oc3ccccc32)cc1 (stereo not drawn)	10.4µM*	-2.6	1.9%	9.0	5.22µM*
CCN(CC)CCOCCOC(=O)C(CC)(CC)c1ccccc1 (tested in a mixture with another compound)	19µM*	/	/	/	6.75µM*
O=C(N=Nc1c(O)n(Cc2ccccc2)c2ccccc12)c1ccc(O)cc1	?	64.4*	-4.2%	59.6*	11.7µM*
CC(Sc1nnnn1C1CCCC1)C(=O)Nc1cccc(S(=O)(=O)N2CCOCC2)c1 (stereo not drawn)	-32.4%	/	/	/	?
SMILES	Pf growth 48h	Cycloheximide cs	LmPK inhibitor	Shiga inhibitor	Pf growth 96h
O=C(COC(=O)CNC(=O)c1ccc(Cl)c([N+](=O)[O-])c1)NC(=O)CN1CCCC1=O	-26.7%	/	/	/	27.8%
O=C(Nc1ccc(N2CCCCC2)c(Cl)c1)c1ncn[nH]1	0.465µM*	9.8	1.2%	8.0	-5.3%[5.75 µM]
NC(=S)N/N=C/c1ccccc1[N+](=O)[O-]	18.3%	0.6	4.0%	8.4	?
COc1cc(NC(=O)COc2ccccc2[N+](=O)[O-])ccc1NC(=O)c1cccs1	51.9%	-1.1	1.9%	-5.1	11.7µM*
O=C(Nc1ccccc1F)c1ccc2ncsc2c1	78.1%	60.7*	-9.5%	148.6*	159.3%
Cc1cccc(Oc2ccccc2NC(=O)C2=COCCO2)c1	?	/	/	/	-27.8%
O=C(Nc1ccc(S(=O)(=O)N2CCCCC2)cc1)C1CC(=O)N(c2ccccc2)C1 (stereo not drawn)	-22.8%	-4.0	1.9%	-9.4	?
Cc1ccc(S(=O)(=O)Nc2ccc(-c3cn4ccc(C)cc4n3)cc2)cc1	1.65µM*	7.9	2.4%	19.5	-19.1%
COc1ccc(CCC(=O)N2CCCSC2=Nc2ccc(C(C)=O)cc2)cc1	7.1%	20.9*	5.5%	-0.8	?
COc1ccc(NC(=O)c2c(C(F)(F)F)nn(C)c2SCc2ccccc2Cl)cc1	-13.8%	-1.1	0.6%	-6.9	-10.8%
CCOC(=O)c1ccc(NC(=O)N2CCN(CCc3ccccc3)CC2)cc1	?	20.1*	3.8%	12.3	/
C[C@@H]1CN(Cc2nc(-c3cccs3)no2)C[C@H](C)O1	36.5%	5.2	-11.1%	20.8	245.5%
CC1=C(CC(=O)NCC(=O)NCC(=O)O)c2cc(F)ccc2/C1=C/c1ccc(S(C)=O)cc1 (stereo not drawn)	12.5%	5.7	-1.8%	-5.3	-10.7%
CCCCS(=O)(=O)N1CCc2nc(-c3ccc(OC)cc3C)c3c(c2C1)CO[C@@H](c1ccccc1)C3	/	/	-6.6%[11.5 µM]	/	/
O=C(NNc1ncc(C(F)(F)F)cc1Cl)c1ccc(Cl)c(Cl)c1	?	-2.1	1.5%	10.2	?
COc1ccc(Cc2nnc(Nc3ccc(Cl)cc3)[nH]c2=O)cc1	?	18.4*	-5.0%	16.3	?
O=C(CCc1nc2ccccc2c(=O)[nH]1)NNC(=O)COc1ccc(Br)cc1	32.5%	/	/	/	-23.5%
Cc1ccc(C(=O)NCCNC(=O)c2ccc(C)nc2)cc1	3.3%	1.7	5.3%	19.1	-1.8%
COc1ccc(Br)cc1S(=O)(=O)N1CCCc2ccccc21	?	19.8*	4.0%	36.1*	-21.9%
COc1ccc(CCNC(=O)c2ccc3ccccc3n2)cc1	37.5%	52.3*	1.4%	69.3*	38.9%
O=C(NNC(=S)Nc1ccccc1C(F)(F)F)C1CC1	-1.2%	2.2	3.5%	12.5	23.1%
Cc1ccc(F)cc1NC(=O)C1CC(=O)N(CCc2ccccc2)C1 (stereo not drawn)	4.5%	-5.0	5.0%	-10.8	22.0%
CC(=O)N/C(=N/c1nc(C)cc(C)n1)Nc1ccc(NC(C)=O)cc1	?	0.7	0.8%	-9.8	9.28µM*
O=C(Nc1ccc(Cl)cc1)Nc1nc(-c2ccccc2)cs1	-17.3%	6.2	-0.1%	43.2	?
O=c1ccc(-c2ccc(S(=O)(=O)N3CCN(c4cccc(Cl)c4)CC3)o2)n[nH]1	6.1%	-9.9	-9.6%	-5.4	?
COc1ccc2cc(C(=O)C3CCCN(C(=O)c4ccnn4C)C3)ccc2c1 (stereo not drawn)	?	17.6	-2.4%	39.3*	?
COc1cc2c(cc1NC(=O)COC(=O)CNS(=O)(=O)c1ccc(C)cc1)oc1ccccc12	35.3%	23.9*	-2.3%	82.5	0.0%
CCc1ccc(N2CC(C(=O)Nc3ccc(S(=O)(=O)NCC4CCCO4)cc3)CC2=O)cc1 (stereo not drawn)	3.6%	-4.9	-2.4%	-6.8	15.2%
